High-throughput results (PubChem BioAssay)
This is a sample that favours compounds with a hit; in the whole collection about 10% have one here.
LMNA splice mod = qHTS Assay for Modulators of Lamin A Splicing; HeLa LMNA splicing GFP/RFP minigene ratio, 48 h; actives 0.01% (n = 200,000); AID 1487, 2009; Potency, µM (doses to about 46.1 µM), without a hit: at the highest dose ratio change, negative = inhibition, usual class: inhibitors; active = well fitted inhibition curve with a large enough effect in the signal ratio, with a control signal flat, not every such curve was filed as active; inconclusive = small, poorly fitted or top-dose-only effect, or effect the other way, or a change in a side signal; the % refers to the signal ratio; note: potency is the fitted concentration of half-maximal effect
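S3 HeLa cells stably expressing lamin A-EGFP splicing minigene plus DsRed2, 600 cells/well, 48 h compound exposure at 37C. Laser-scanning cytometry; analysed as GFP (500-530 nm)/RFP (575-640 nm) total intensity ratio; 0.5% DMSO vehicle.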
HPGD inh = qHTS Assay for Inhibitors of HPGD (15-Hydroxyprostaglandin Dehydrogenase). purified HPGD, NADH fluorescence kinetic, PGE2 substrate. Potency, µM, without a hit: at the top dose activity change, negative = inhibition, actives largely listed as inhibitors. actives 4.3% (n = 150,000). AID 894, 2007; note: potency is the fitted concentration of half-maximal effect
Target sequence (P15428 whole entry, looked up): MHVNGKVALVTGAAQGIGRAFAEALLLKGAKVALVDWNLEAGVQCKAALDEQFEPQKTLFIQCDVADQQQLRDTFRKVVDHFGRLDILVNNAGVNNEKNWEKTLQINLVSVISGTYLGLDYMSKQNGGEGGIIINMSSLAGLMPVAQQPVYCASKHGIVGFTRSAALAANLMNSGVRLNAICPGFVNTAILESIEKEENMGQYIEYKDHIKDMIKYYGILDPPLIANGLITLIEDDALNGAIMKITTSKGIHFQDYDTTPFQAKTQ
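20 nM HPGD preincubated 15 min at room temperature with compound in 50 mM Tris-HCl pH 8, 0.01% Tween 20. Started with 1 mM NAD+ and 30 uM prostaglandin E2; NADH fluorescence (360/450 nm) read 5 times over 30-s intervals, last minus first.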
ALDH1A1 inh = qHTS Assay for Inhibitors of Aldehyde Dehydrogenase 1 (ALDH1A1) | Aldehyde dehydrogenase 1A1 (Homo sapiens), P00352 | Purified ALDH1A1, NADH fluorescence, propionaldehyde substrate | Potency, µM (highest dose often 75.3 µM), for the others: at the highest dose activity, negative = inhibition, actives largely listed as inhibitors | actives 7.3% (n = 220,000) | AID 1030, 2008;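 note: potency is the fitted concentration of half-maximal effect; plate controls were no enzyme wells and a reference inhibitor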
12-hLO inh = qHTS Assay for Inhibitors of 12-hLO (12-human lipoxygenase) | purified 12-hLO, xylenol orange hydroperoxide absorbance | Potency, µM (doses to about 57.1 µM), for the others: top-dose activity change, negative = inhibition, hits mostly inhibitors | actives 0.12% (n = 150,000) | Polyunsaturated fatty acid lipoxygenase ALOX12 (Homo sapiens), P18054; active = well fitted inhibition curve with a large enough effect; inconclusive = small, poorly fitted or top-dose-only effect; note: potency is the fitted concentration of half-maximal effect; nearly all actives have a fitted effect of over 55% in size
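Xylenol orange chromogenic assay: hydroperoxide from 12hLO oxidises Fe(II), giving red-shifted Fe(III)-XO absorbance. Conditions: 150 nM enzyme, 40 uM arachidonic acid, 25 mM Hepes pH 7.0, 0.01% Triton X-100, 30 min, room temperature.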
PNC inhibitor = High Content Assay for Compounds that inhibit the Assembly of the Perinucleolar Compartment | PC3M PTB-GFP, PNC prevalence imaging, 16 h; active compounds read low | activity change (PNC), negative = inhibition, % at 10 µM | actives 3.1% (n = 140,000) | AID 2417, 2010;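 active = readout at or below -70, meaning at least 70% loss of cells showing the perinucleolar compartment, a nuclear body marking cancer cells; inconclusive = readout between -30 and a set limit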;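 note: plate controls were DMSO wells for no effect and camptothecin positive control wells for full effect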
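PC3M cells stably expressing PTB-GFP, 750–1000 cells/well, treated 16 h at 37 °C with compound (23 nl of library stock), in duplicate. After paraformaldehyde fixation and Hoechst stain, imaged at 20x; PNC prevalence scored by image analysis.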
* hit, by the source's call; ? = inconclusive; . = not tested or not shown; [ ] = another dose, or the depositor's remark. Unless noted, calls come from the whole dose curve; as a rule, active = well fitted inhibition curve with a large enough effect (not every such curve was filed as active); inconclusive = small, poorly fitted or top-dose-only effect, or another doubt; inactive = no such curve, though single readings can be large or run the other way. Unless noted, % is set by controls: 0 for no effect and ±100 for the full control effect.

SMILES	LMNA splice mod	HPGD inh	ALDH1A1 inh	12-hLO inh	PNC inhibitor
COc1ccc(OC)c(CNS(=O)(=O)c2c(C(=O)N3CCC(C)CC3)c(C)n(C)c2C)c1	-18%[46 µM]	.	.	.	.
Cc1cc(C)cc(NC(=O)/C=C/c2ccc([N+](=O)[O-])s2)c1	?	0%	-1%	1%	-17
COc1ccc(NC(=O)c2noc3c2CCCC3)cc1Cl	4%[46 µM]	.	.	.	.
CCCOc1ccc(CN(CCC#N)C(=S)NC(=O)c2ccccc2)cc1	?	28µM*	-4%	-5%	?
COc1cccc(-c2ccc(SCC(=O)N3CCc4ccccc43)nn2)c1	-9%	-22%	20µM*	-2%	1
COc1ccc(NC(=O)C2CCCN(S(=O)(=O)c3ccc4c(c3)CCCC(=O)N4)C2)cc1OC (configuration not stated)	-9%[46 µM]	.	.	.	.
CCOc1ccc(C(C)NC(=O)C2CCCC2)cc1 (configuration not stated)	?	.	-1%	.	.
CN1CCN(c2cc(-c3ccccc3Cl)ncn2)CC1	0%	.	-2%	.	.
COc1ccc(NS(=O)(=O)c2cccc(NC(=O)c3ccc(S(=O)(=O)N4CCCCCC4)cc3)c2)cc1	?	-13%	?	-1%	-112*
Brc1ccc(-c2nn3c(-c4ccco4)nnc3s2)o1	?	-13%	?	-21%	14
CCC(C)NC(=O)COC(=O)c1csc2c1CCCC2 (configuration not stated)	3%	25µM*	-13%	1%	7
O=c1/c(=C/c2ccc(O)c([N+](=O)[O-])c2)sc2nc3ccccc3n12	.	.	-3%	.	.
Cn1nnc(NC(=O)c2ccccc2)n1	-9%	2%	8%	6%	-95*
COc1ccc(CNC(=O)CCc2c(C)nn(-c3ccc(N4CCCCC4)nn3)c2C)c(OC)c1	-4%[46 µM]	.	.	.	.
CC(=O)OC[C@@]1(O)C[C@@]23CC[C@@H]4c5ccoc5CC[C@@]4(C)[C@@H]2CCC1C3	.	-4%	0%	.	.
COc1ccc(C2CC(=O)N(C)c3ccccc3S2)cc1OC (configuration not stated)	-16%[9.22 µM]	.	10%	.	.
COc1ccc(-c2nc3cnc(N4CCN(C)CC4)nc3n(C)c2=O)cc1	-7%	.	?	.	.
COCCNC(=O)C(C)Oc1ccc(Cl)cc1Cl (configuration not stated)	3%	32µM*	10%	5%	40
Cc1occc1C(=O)NNC(=O)Nc1ccc([N+](=O)[O-])cc1	.	.	14µM*	.	.
COc1ccc(C)cc1NC(=O)Cc1c(C(=O)O)c(C)cn1C	-4%[46 µM]	.	.	.	.
Cc1cc2c(cc1C)-c1nnnn1C(C)(C)C2	17%	-4%	7.1µM*	1%	12
Cc1cccc(Nc2nc3c(S(=O)(=O)c4ccccc4)nnn3c3ccccc23)c1	-3%	?	?	-5%	-90*
CCOc1ccc(NC(=S)N(CCCN2CCOCC2)Cc2cn(C)c3ccccc23)cc1	-17%	-16%	4µM*	-5%	?
O=C(N/N=C/c1ccc(OCC(=O)N2CCCCC2)cc1)c1ccccc1O	-4%	22µM*	-6%	-4%	-9
N#CC(=C(\N)Sc1ccccc1N)/C(C#N)=C(/N)Sc1ccccc1N	?	8.9µM*	.	.	.
SMILES	LMNA splice mod	HPGD inh	ALDH1A1 inh	12-hLO inh	PNC inhibitor
CCOc1ccc(N2C(=O)/C(=C/c3cccs3)N(C)C2=S)cc1	1%	-9%	-14%	0%	9
O=C(CSc1ccccc1C(=O)O)NC1CCCCCCC1	12%	-2%	?	-6%	-20
O=C(c1ccc(S(=O)(=O)Cc2cc(F)ccc2F)c([N+](=O)[O-])c1)N1CCCC1	.	.	8.9µM*	.	.
Cc1cc(/C=C2/NC(=O)N(Cc3ccccc3F)C2=O)c(C)n1-c1ccccn1	?	?	8.9µM*	-14%	44
COC(=O)[C@H](C)NC(=O)C/C=C\[C@@H](C)[C@@H](CO)OC	.	.	8%[13.5 µM]	.	.
CCCCNC(=S)N(C)/N=C/c1ccc(F)cc1	?	28µM*	3%	-1%	-21
N#CC1=C(N)NC(SCc2ccccc2)=C(C#N)C12CCCC2	?	?	25µM*	-27%	-113*
COc1ccc(-c2nnc3sc(-c4ccccn4)nn23)cc1	7%	-17%	-3%	-4%	4
CCOC(=O)c1c(N)sc(C(=O)OCCOC)c1C	9%[46 µM]	.	14µM*	.	.
CCOC(=O)C1=NN(C(=O)c2ccc(OC)cc2)C(O)(c2ccc(Cl)cc2)C1 (configuration not stated)	0%	-9%	18µM*	-4%	-18
N=C1C(c2nc3ccccc3[nH]2)=C(O)CN1c1ccccc1	-20%	-12%	13%	0%	11
Nc1nc2c(c(=O)[nH]1)CN(c1ccc(S(N)(=O)=O)cc1)CN2	.	-5%	-4%[13.5 µM]	0%[11.4 µM]	.
Cc1ccc2cc(C3CC(c4ccco4)=NN3S(C)(=O)=O)c(Cl)nc2c1 (configuration not stated)	.	.	18µM*	.	.
CCCN1CCN(c2ncc3c(n2)CCN(Cc2ccc(OC)c(OC)c2OC)C3)CC1	5%[46 µM]	.	.	.	.
Cc1ccccc1NC(=O)CC1(c2ccc(N(C)C)cc2)C(=O)c2ccccc2C1=O	9%	-20%	13µM*	-1%	-90*
NC(=S)NCCC[C@@H](N)C(=O)O	.	.	.	-5%	.
Cc1nc(CSc2nc3[nH]ncc3c(=O)n2-c2ccccc2)cs1	23%	-8%	13µM*	-3%	-18
CCOc1ccc(/C=C2\SC(=S)N(Nc3ccccc3)C2=O)cc1OC	?	-7%	3.2µM*	1%	-18
CN(NC(=S)Nc1ccc(OC(F)F)cc1)C(=S)Nc1ccc(OC(F)F)cc1	?	18µM*	22%	-4%	-1
CC1=C(C(=O)Nc2ccccc2)C(c2ccncc2)C(C#N)=C(SCC(=O)NC(C)C)N1 (configuration not stated)	18%	-18%	?	-3%	?
